Screening results from PubChem.
Compounds with a hit are over-represented: about 2.2% of the library has one in this group of screens.
HTR2A ag = mouse Htr2a agonists via beta-arrestin recruitment, primary screen, cell-based, luminescence. actives 0.66% (n = 360,000). 5-hydroxytryptamine receptor 2A (Mus musculus), P35363. AID 624169, 2012. activation, % at 7.6 µM. CHO-K1 mHTR2A beta-arrestin complementation; percent of 30 µM serotonin response;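 active = activation above a run cutoff, the mean activation of all tested compounds plus 3 SD, cut at about 14% in these data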;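 also: 0% = plate median of compound wells and 100% = 30 µM serotonin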
Target sequence (P35363 whole entry, looked up): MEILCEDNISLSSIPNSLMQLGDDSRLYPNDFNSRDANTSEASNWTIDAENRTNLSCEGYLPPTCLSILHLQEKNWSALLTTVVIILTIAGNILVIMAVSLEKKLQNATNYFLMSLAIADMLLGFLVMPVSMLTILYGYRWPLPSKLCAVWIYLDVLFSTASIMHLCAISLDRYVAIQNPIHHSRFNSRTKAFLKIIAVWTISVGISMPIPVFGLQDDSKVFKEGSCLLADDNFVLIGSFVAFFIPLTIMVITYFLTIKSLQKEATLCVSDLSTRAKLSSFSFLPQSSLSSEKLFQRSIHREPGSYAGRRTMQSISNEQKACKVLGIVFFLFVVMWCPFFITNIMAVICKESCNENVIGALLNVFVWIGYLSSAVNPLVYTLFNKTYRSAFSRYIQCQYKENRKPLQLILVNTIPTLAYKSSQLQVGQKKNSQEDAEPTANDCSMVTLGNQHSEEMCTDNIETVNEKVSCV
MEX-5 binding = MEX-5 zinc finger RNA-binding disruptors – biochemical, C. elegans, fluorescence polarization, MLPCN library, primary screen; Zinc finger protein mex-5 (Caenorhabditis elegans), Q9XUB2; MEX-5/FITC-TCR2 RNA binding; hits give low values; activity score (negative = inhibition of binding), % at 10 µM; actives 0.38% (n = 300,000);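 active = inhibition past about -25% in most replicates, and total fluorescence under double the plate's negative control median, limit read from the data; inconclusive = replicates evenly split on the limit, or fluorescence at least double controls; inactive = too little inhibition in most replicates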;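 also: 0% = DMSO and -100% = 5 µM competing unlabeled TCR2 RNA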
V-ATPase pH = regulators of yeast V-ATPase proton pumping, primary screen, pHLuorin cytosolic pH fluorescence; response, % at 10 µM; actives 0.37% (n = 350,000); AID 504577, 2011; S. cerevisiae; in the data active = response mostly above about 7.3%, no sharp cut-off; inactive = mostly below about 5.4%; also: actives read high
Exocytosis inh = LAMP-1 surface exposure blockers, TALL-104 cells – cell-based, flow cytometry, MLPCN library, primary screen; TALL-104 LAMP-1 surface exposure; cells stimulated with thapsigargin and PMA; inhibition, % at 10 µM; actives 0.66% (n = 360,000); AID 651702, 2012;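 active = inhibition above about 55%, limit read from the data; inconclusive = no clear call, values can overlap the other calls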
GASC-1 inh = inhibitors of GASC-1 histone demethylase, primary screen, biochemical, fluorescence, DELFIA europium; inhibition, % at 2.35 µM; AID 2099, 2009; actives 0.069% (n = 330,000); GST-JMJD2C(1-420) H3K9me3 demethylation; Lysine-specific demethylase 4C (Homo sapiens), Q9H3R0;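 active = more than half of a compound's replicate wells show inhibition beyond 50%, single wells judged on their own value; inconclusive = some, but no more than half, of replicates pass 50% inhibition; inactive = no replicate passes 50% inhibition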;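 also: signal counts dimethyl H3K9 product captured on neutravidin plate; 0% = median of DMSO wells and 100% = 0.3 times that DMSO median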
VLA-4 inh = inhibition in human VLA-4 binding assay, primary screen, VLA-4 allosteric modulator project, MLPCN library, flow cytometry, VLA-4 expressing cells. inhibition, % (about 7 µM as worked out from the volumes in the protocol). Integrin alpha-4 (Homo sapiens), P13612. ligand binding flow cytometry. AID 2557, 2010. actives 0.2% (n = 330,000); in the data active = inhibition above about 50%
* = called active by the depositor; ? = inconclusive; . = no result given.

SMILES | HTR2A ag | MEX-5 binding | V-ATPase pH | Exocytosis inh | GASC-1 inh | VLA-4 inh
Cn1ncc(S(=O)(=O)Cc2ccccc2)c(Cl)c1=O | 8.6 | 0.6 | 19.2* | -6.8 | -9.7 | 30.0
O=C(COC(=O)c1ccc(O)cc1)Nc1cccc(S(=O)(=O)NC2=NCCC2)c1 | -0.1 | . | -0.5 | -7.5 | 5.5 | 6.0
Cc1ccc(CNc2ccc(N3CCOCC3)cc2)cc1 | 0.9 | -3.6 | 11.3* | -13.6 | 6.3 | -3.6
COc1ccccc1N1C(=O)C(Cl)=C(Nc2ccccc2O)C1=O | 0.9 | -28.6* | -2.5 | -1.5 | 19.5 | .
O=C(O)CCCN1C(=O)/C(=C/c2ccncc2)SC1=S | 0.8 | -0.1 | -2.7 | -0.1 | -2.5 | -4.4
O=C(N/N=C/c1ccncc1)c1ccccc1OCc1ccc(Br)cc1 | -4.0 | -3.5 | -3.8 | 83.4* | -33.0 | -8.1
O=C(N/N=C\c1c(O)ccc2ccccc12)c1cncc(Br)c1 | -10.9 | ? | 1.2 | 79.5* | 4.2 | -26.0
CN(C)C(=O)CCC(=O)N(C)CC1CCCN(CCc2ccc(F)cc2)C1 (centres undefined) | -3.1 | 0.4 | -2.0 | 2.7 | 38.3 | -3.9
Cc1ccc(N2CCN(CC(O)COc3ccc([N+](=O)[O-])cc3)CC2)cc1 (centres undefined) | -4.2 | 2.8 | -6.4 | 2.2 | 3.2 | 3.2
CN(C)c1ccc(/C=N/NC2=NS(=O)(=O)c3ccccc32)cc1 | -4.2 | -41.2* | -3.3 | -6.2 | 0.5 | -8.1
NC(=S)N=Nc1ccc(NN=C(N)N)cc1 | -2.7 | -53.3* | -3.1 | -2.3 | 0.0 | -11.8
CCc1c(C)nc2ncnn2c1Nc1ccc(C)cc1 | -2.4 | 0.5 | 2.5 | -0.4 | 6.3 | -1.7
CC1(C)Cc2c(sc(NC(=O)C(=O)NCCCN3CCOCC3)c2C#N)CO1 | 3.2 | -1.2 | -4.9 | -11.0 | -1.2 | 15.9
COc1cc(C(Nc2ccccn2)c2ccc3ccc(C)nc3c2O)cc(OC)c1O (centres undefined) | -6.8 | 1.1 | 2.4 | 104.6* | 9.4 | 45.4
N#CC1(NC(=O)COC(=O)c2cc(O)c3ccccc3c2O)CCCCC1 | 4.1 | -5.0 | -8.4 | 61.1* | 1.6 | -13.3
COC(=O)c1sc(NC(=O)c2cc3c(s2)CCCC3)nc1C | -17.1 | -0.1 | 0.8 | 3.7 | 59.8* | 7.5
O=C(c1cccs1)N1CCN(Cc2ccncc2)CC1 | 8.3 | -1.6 | -3.6 | -2.7 | -0.2 | 8.6
Cc1ccc(CCNC(=O)C2CCCN(c3ncnc4c3nc3n4CCCCC3)C2)cc1 (centres undefined) | -1.8 | 1.3 | -1.0 | -0.9 | 5.4 | 0.1
O=c1[nH]c(/C=C\c2ccc(O)c(O)c2)nc(O)c1[N+](=O)[O-] | -7.4 | -29.7* | -3.2 | -0.8 | -39.5 | -5.7
CCCn1c(N)c(N(CCOC)C(=O)CSc2ccccc2)c(=O)[nH]c1=O | -5.2 | . | -1.9 | 11.5 | 9.0 | 6.7
CCN(CC)C1=CC2=CC(=C(C#N)C#N)CCC2CC1 (centres undefined) | -2.8 | ? | 219.1* | 10.9 | 7.8 | -8.1
Cc1cccc(NC(=O)CSc2cc(C)c(C#N)c3nc4ccccc4n23)c1 | -7.2 | -2.5 | -1.5 | -6.5 | 7.5 | 15.0
CCc1nccn1C(=O)c1cnn2c(C(F)F)cc(-c3ccccc3)nc12 | . | 1.2 | . | . | 37.4 | 3.0
CC(=O)N/C(=N/c1nc(C)cc(C)n1)Nc1ccc(C)cc1C | 4.4 | 1.6 | -2.4 | 66.4* | -15.0 | 8.3
Cc1cccc(NC(=O)CSCC(=O)Nc2cccc3ncccc23)c1 | 4.2 | 2.7 | -7.1 | 1.5 | -1.8 | -11.6
SMILES | HTR2A ag | MEX-5 binding | V-ATPase pH | Exocytosis inh | GASC-1 inh | VLA-4 inh
CCOC(=O)CSC1=NC(=O)/C(=C\c2ccc(Cl)cc2)S1 | 3.0 | 5.4 | 11.0* | 9.7 | 11.9 | 20.6
CCCN1CCC(NC(=O)Nc2ccc(F)cc2F)CC1 | 1.3 | -1.2 | 15.1* | 0.7 | 9.2 | 17.3
O=C(CSc1nc2ccccc2c(=O)n1NC(=O)Cc1ccccc1)NCc1ccco1 | 5.0 | 0.8 | 0.7 | -6.3 | -0.2 | 8.8
Clc1cccc(Cl)c1Cn1c(-c2cccnc2Cl)nc2ccccc21 | -4.2 | 0.2 | -0.8 | 0.0 | 52.1* | -0.1
CN(C(=O)COc1ccccc1C(=O)NCCOc1ccccc1)c1ccccc1 | -1.1 | 3.0 | -3.6 | 67.0* | 0.0 | 1.4
FC(F)(F)c1cccc(CC2CN(Cc3ccccc3)Cc3ccccc3N2c2cc(Cl)cc(Cl)c2)c1 (centres undefined) | -4.2 | . | 0.4 | -0.8 | . | .
O=C(Cc1ccccc1)NCCc1ccc(Cl)cc1Cl | 4.3 | -0.3 | -1.1 | 3.1 | 3.0 | 9.5
COc1ccccc1NC(=O)Cn1cc(C(=O)C2CC2)c2ccccc21 | 2.9 | -0.7 | -5.0 | -0.4 | -18.0 | 19.9
COc1cccc(CN(CCC(=O)O)Cc2cccc(OC)c2)c1 | -0.1 | . | 0.0 | 0.6 | . | .
Cc1cc(C)cc(OCC(=O)OCC(=O)NC2CCCCCC2)c1 | 2.0 | . | 17.4* | -0.7 | . | -12.9
O=C1C(Cl)=C(Nc2ccccc2O)C(=O)N1c1ccccc1 | 0.4 | -31.2* | 1.7 | -1.6 | -24.0 | -23.1
CC(=O)N/C(=N/c1nc(C)cc(C)n1)Nc1cccc(C)c1 | -7.2 | 5.3 | 0.8 | -17.3 | -3.7 | 22.6
CC(C)c1nnc(N2C(=O)C(O)=C(C(=O)c3cccs3)C2c2ccccc2)s1 (centres undefined) | 2.8 | -65.9* | -1.6 | -2.4 | 10.9 | .
CCN(CC)CCC(=O)Nc1cccc2c1C(=O)c1ccccc1C2=O | -2.8 | -1.5 | 2.2 | 56.4* | 13.2 | -6.9
COc1cccc(NC(=O)CSc2nc3c([nH]c4ccccc43)c(=O)n2C)c1 | 0.8 | -0.8 | -0.1 | -0.2 | -5.1 | 59.6*
O=C(COC(=O)C1CC(=O)N(Cc2ccccc2)C1)Nc1ccc2c(c1)OCO2 (centres undefined) | -6.9 | 1.8 | -0.1 | 0.5 | -1.7 | 29.4
O=C(O)CCCN1C(=O)/C(=C/c2ccc(-c3nc4ccccc4s3)o2)SC1=S | 1.5 | -29.3* | -3.6 | 65.8* | -1.3 | 3.2
Nc1nc(Oc2ccc(F)cc2)c(Br)c(=O)[nH]1 | 1.1 | 1.4 | -2.0 | 25.4 | -3.4 | -0.1
Cc1cc(C(=O)CN2C(=O)NC3(CCCc4sccc43)C2=O)c(C)n1-c1ccccc1 (centres undefined) | 7.6 | -0.4 | 1.9 | 4.1 | 2.4 | -39.1
Cc1ccc(C(=O)c2cc([N+](=O)[O-])ccc2N2CCCCC2)cc1C | 1.6 | -0.8 | -1.3 | 45.4 | -8.4 | 8.0
